# Over roughly 33,000 sequences, “e-score” has its median near -0.053; the highest 2% begin near 0.38. The full list was thinned out, with the highest values kept by preference.
# Target: T1, SIX1 homeodomain (reference allele) (human, UniProt Q15475 108-198)
# T1 sequence: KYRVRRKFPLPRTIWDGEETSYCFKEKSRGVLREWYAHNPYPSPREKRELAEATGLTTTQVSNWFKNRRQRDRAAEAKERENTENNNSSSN
# Test: universal protein binding microarray; Universal all-10-mer PBM (8x60K, AMADID 030236), 300 nM GST-tagged protein, Alexa Fluor 488 anti-GST; buffer, salt, pH and temperature not stated (as in Berger); high values mean tight binding
# Conditions: protein: ivt; tags: N-terminal GST; dsDNA, one strand shown
# Procedure, shortened: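 Binding of GST-tagged homeodomains is given as 8-mer E-scores from the Universal PBM Analysis Suite. The proteins were produced by in vitro transcription/translation, quantified by anti-GST western blot against a recombinant GST standard curve, and applied in duplicate at 300 nM final concentration to universal 'all 10-mer' protein binding microarrays (8×60K format).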
row,Sequence,binding signal [E-score]
1,AGAAGTAT,0.297 ± 0.117
2,AATCTGAT,0.289 ± 0.0333
3,ACACGATG,0.156 ± 0.0256
4,ATATCGGC,0.394 ± 0.011
5,ACACCCGG,0.344 ± 0.043
6,CACCCCAC,0.263 ± 0.128
7,CTGATAGC,0.319 ± 0.0368
8,ATCTCAAC,0.233 ± 0.0413
9,GAGATAGC,0.161 ± 0.0517
10,CTCGGATA,0.375 ± 0.00642
11,AGAAGATC,0.231 ± 0.077
12,CAGTATCC,0.39 ± 0.0154
13,GATACGAC,0.382 ± 0.0127
14,CCTATGTA,0.156 ± 0.0122
15,CCAGATTA,0.252 ± 0.0366
16,AGGATAGC,0.229 ± 0.0872
17,AACACCAC,0.255 ± 0.026
18,GGATAGGA,0.28 ± 0.0103
19,AGAACACC,0.179 ± 0.0208
20,ATATTATG,0.299 ± 0.0542
21,AATACCCG,0.293 ± 0.0206
22,AGCCATCG,0.173 ± 0.0382

row,Sequence,binding signal [E-score]
1,AGGGTGTA,0.313 ± 0.048
2,CTCTACAC,0.163 ± 0.00511
3,AAGATCGG,0.174 ± 0.064
4,ATATCACC,0.463 ± 0.0204
5,CAATCCAC,0.168 ± 0.0919
6,AATCCGCC,0.212 ± 0.00218
7,ATATAGTC,0.209 ± 0.0236
8,ATCTCACA,0.293 ± 0.0554
9,ACCCGACA,0.239 ± 0.0574
10,CGCAGATC,0.214 ± 0.00241
11,TAATACTA,0.276 ± 0.0717
12,CAATACGC,0.198 ± 0.00389
13,GCGTCTCA,0.209 ± 0.0176
14,ATACCGAG,0.304 ± 0.0181
15,CGATACGA,0.39752 ± 0.00029
16,ATCGGAAT,0.172 ± 0.0652
17,ATTGATAG,0.288 ± 0.0226
18,CCGTCTCA,0.268 ± 0.0487
19,AGGGTGAT,0.366 ± 0.00952
20,CAGGTGTA,0.272 ± 0.00711
21,CGGATATC,0.473 ± 0.0121
22,ACTGATAC,0.465 ± 0.00916

row,Sequence,binding signal [E-score]
1,TCGTATCA,0.45 ± 0.0228
2,TATGGTAA,0.166 ± 0.0578
3,ATAGATAT,0.389 ± 0.0559
4,ATAGTCTC,0.151 ± 0.0259
5,ATTACATC,0.248 ± 0.072
6,GATCTCCC,0.361 ± 0.00166
7,TATCCCGA,0.315 ± 0.0248
8,ATCCAGGG,0.236 ± 0.0104
9,AGATCGGG,0.294 ± 0.0193
10,AATATGGA,0.158 ± 0.0544
11,CGTATAAA,0.219 ± 0.0801
12,GATCCGAA,0.357 ± 0.0457
13,GATCCGGA,0.405 ± 0.0443
14,ATCAGGCG,0.25 ± 0.0206
15,AATACTAC,0.181 ± 0.00602
16,CTCCTATC,0.2712 ± 0.00126
17,ATCGGATA,0.423 ± 0.00904
18,TACAGATA,0.267 ± 0.0119
19,ATCAGCCC,0.308 ± 0.0315
20,CAGATATC,0.456 ± 0.0169
21,CCAGGGTA,0.221 ± 0.0174
22,ATCATGTA,0.257 ± 0.0225

row,Sequence,binding signal [E-score]
1,CACATATA,0.165 ± 0.0792
2,GATGGGTA,0.223 ± 0.0133
3,ACACCCGC,0.27 ± 0.0197
4,ATCGATCC,0.389 ± 0.0532
5,ATATACTA,0.256 ± 0.0638
6,GGATCCTA,0.377 ± 0.0205
7,CTGATCAG,0.313 ± 0.0448
8,CCCGATAG,0.205 ± 0.0789
9,GAATATCA,0.366 ± 0.0771
10,AGATCGGA,0.255 ± 0.00445
11,GCGTATAA,0.16 ± 0.104
12,TGATCGCA,0.171 ± 0.0248
13,CTATACGA,0.1804 ± 0.000898
14,AGAGATCA,0.302 ± 0.0481
15,ATCATCGC,0.326 ± 0.0174
16,ATAGCCTG,0.205 ± 0.031
17,CTGTATGA,0.187 ± 0.0219
18,CAATAATA,0.223 ± 0.0513
19,ATATCAGC,0.404 ± 0.0329
20,GCGGATCA,0.448 ± 0.00571

# Reference: paper PMC10668032, “Altered binding affinity of SIX1-Q177R correlates with enhanced WNT5A and WNT pathway effector expression in Wilms tumor”
